Compounds with a hit are over-represented: about 9.3% of the library has one in this group of screens.
FLuc counter: firefly luciferase modulation, counter-screen for miR-21 project | P08659 | purified FLuc, Km substrates, luminescence inhibition | Potency, µM (highest dose often 57.5 µM), for inactives: at the highest dose activity change, negative = inhibition, most hits filed as inhibitors | 6.9% of 360,000 active;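 note: plate controls were vehicle for no effect and reference inhibitor for full effect; nearly all actives have a fitted effect of over 55% in size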
Target sequence (P08659 whole entry, looked up): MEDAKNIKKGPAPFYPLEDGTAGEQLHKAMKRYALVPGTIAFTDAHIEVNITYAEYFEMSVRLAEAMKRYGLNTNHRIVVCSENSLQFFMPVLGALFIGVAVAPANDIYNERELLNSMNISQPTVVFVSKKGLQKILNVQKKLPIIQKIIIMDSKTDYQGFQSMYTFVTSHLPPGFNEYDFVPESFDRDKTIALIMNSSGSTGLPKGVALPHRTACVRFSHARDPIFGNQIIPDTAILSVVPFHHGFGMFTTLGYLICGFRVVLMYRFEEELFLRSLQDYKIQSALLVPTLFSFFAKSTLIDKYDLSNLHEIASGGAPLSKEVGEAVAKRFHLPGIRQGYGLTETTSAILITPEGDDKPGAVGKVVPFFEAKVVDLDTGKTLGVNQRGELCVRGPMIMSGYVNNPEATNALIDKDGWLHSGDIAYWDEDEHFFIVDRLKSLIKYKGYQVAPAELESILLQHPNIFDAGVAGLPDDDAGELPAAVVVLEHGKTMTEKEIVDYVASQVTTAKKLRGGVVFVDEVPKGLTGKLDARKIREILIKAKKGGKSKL
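Biochemical qHTS of compounds, final roughly 60 µM downward over six points, against 10 nM purified firefly luciferase using Km concentrations of substrates (10 uM D-luciferin, 10 uM ATP) in Tris acetate pH 7.5 buffer; luminescence output.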
NPC1 promoter act: activates the NPC1 promoter; AID 485313; Huh7 NPC1 promoter luciferase reporter, 24 h; 2.4% of 320,000 active; Potency, µM (doses to about 9.22 µM), without a hit: at the top dose activation, hits mostly activators; note: % of control where 0% means no effect; nearly all actives have a fitted effect of over 60% in size
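Stably transfected Huh7 (NPC1 promoter→luciferase), 1500 cells/well in Opti-MEM + 10% FBS, 2 h settle, then compound 24 h at 37 °C. Luminescence after 10 min with Amplite reagent.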
ELG1 genotox: genotoxicity induction in ELG1-luciferase HEK293T cells. HEK293T ELG1-luciferase reporter, luminescence, 16 h. Potency, µM (top dose mostly 46 µM), without a hit: top-dose activity change, positive = activation, usual class: activators. 1.3% of 330,000 active; note: % of control where 0% means no effect; nearly all actives have a fitted effect of over 60% in size
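HEK293T cells expressing luciferase-tagged ELG1 were exposed to compound or DMSO vehicle for 16 hr at 37 °C and 5% CO2. Luciferase activity was then measured with ONE-Glo after 30 min at room temperature.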
Rab9 promoter act: activates the Rab9 promoter; Huh7 Rab9 promoter-luciferase reporter, luminescence, 24 h; AID 485297; 2.8% of 320,000 active; Potency, µM (doses to about 9.22 µM), for inactives: at the top dose activation, negative = inhibition, usual class: activators; note: % of control where 0% means no effect; nearly all actives have a fitted effect of over 60% in size
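Steps: seed 1500 Huh7 Rab9-luc cells per well, rest 2 h at 37 °C; add compound in DMSO; incubate 24 h; add luciferase reagent, 10 min ambient; read luminescence.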
ELG1 repair inh: blocks ELG1-dependent DNA repair in HEK293T cells; AID 504467; 2.3% of 330,000 active; HEK293T ELG1-luciferase reporter, luminescence, 16 h; DNA damage induced by 5-fluorouridine; Potency, µM (highest dose often 46.1 µM), inactives show top-dose activity change, negative = inhibition, actives largely listed as inhibitors; note: % is set by controls: 0 for no effect and ±100 for the full control effect; nearly all actives have a fitted effect of over 55% in size
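5-Fluorouridine DNA damage + compound/DMSO, 2,000 cells/well, 16 h, 37 °C/5% CO2. ONE-Glo, 30 min RT, luminescence. Readout = decrease in reporter signal.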
SMN2 splice up: increases expression of the SMN2 splice variant; HEK293 SMN2-luciferase splicing reporter, luminescence, 30-36 h; Potency, µM (top dose mostly 46.1 µM), for the others: at the highest dose activity change, positive = activation, usual class: activators; 2.8% of 210,000 active; AID 1458; note: % of control where 0% means no effect; nearly all actives have a fitted effect of over 55% in size
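qHTS luciferase splicing reporter: luminescence rises when SMN2 exon 7 is included in transfected HEK293 cells. Compound exposure lasted 30-36 h at 37C, with 4.5 mM final sodium butyrate as control, followed by a ONE-Glo read.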
Starred values were filed as active, the others as inactive; [ ] = another dose, or the depositor's remark. Calls come from the whole dose curve; as a rule, active = well fitted curve in the direction sought with a large enough effect; inconclusive = small, poorly fitted or top-dose-only effect, or another doubt; inactive = no such curve, though single readings can be large; an effect the other way counts as inactive or inconclusive. Potency is the fitted concentration of half-maximal effect.

What do the screens show for `CCc1ccc(NC(=O)c2cnc3scc(C)n3c2=O)cc1`?
FLuc counter: inconclusive; NPC1 promoter act: inconclusive; ELG1 genotox: 18.4µM*; Rab9 promoter act: 4.47µM*; ELG1 repair inh: inconclusive; SMN2 splice up: 8.91µM*

What do the screens show for `O=C(/C=C/c1ccc(Cl)cc1Cl)NC(=S)Nc1ccc(CN2CCOCC2)cc1`?
FLuc counter: -2.5%; NPC1 promoter act: -0.8%; ELG1 genotox: -1.2%; Rab9 promoter act: 7.1%; ELG1 repair inh: -6.1%; SMN2 splice up: -23.5%

What do the screens show for `CCCCCCCCCC[n+]1cccc2c3ccccc3ccc21`?
FLuc counter: -1.6%; NPC1 promoter act: -45.8%; ELG1 genotox: -6.0%; Rab9 promoter act: -37.1%; ELG1 repair inh: 2.31µM*; SMN2 splice up: -68.9%

How did CC(=O)Nc1ccc(NC(=O)C(C)c2cccc(C(=O)c3ccccc3)c2)cc1 (centres undefined) do in these assays?
FLuc counter: -15.9%; NPC1 promoter act: 0.7%; ELG1 genotox: -5.1%; Rab9 promoter act: -2.6%; ELG1 repair inh: -24.8%; SMN2 splice up: -6.2%

How did O=C(Nc1ccc(F)c(F)c1)c1ccc2c(c1)OCO2 do in these assays?
FLuc counter: 9.53µM*; NPC1 promoter act: 2.51µM*; ELG1 genotox: 3.66µM*; Rab9 promoter act: inconclusive; ELG1 repair inh: inconclusive; SMN2 splice up: 12.7%

What do the screens show for `CC(=O)c1ccc(NC(=O)CSc2nc(Nc3ccccc3)nc(N3CCOCC3)n2)cc1`?
FLuc counter: -3.8%; NPC1 promoter act: -4.5%; ELG1 genotox: 2.0%; Rab9 promoter act: -4.3%; ELG1 repair inh: 5.8µM*

What do the screens show for `O=C(O)CC/C(=N\Nc1ccc(S(=O)(=O)N2CCCC2)cc1[N+](=O)[O-])c1cccs1`?
FLuc counter: -4.0%; NPC1 promoter act: -0.7%; ELG1 genotox: -16.6%; Rab9 promoter act: 0.3%; ELG1 repair inh: 20.6µM*; SMN2 splice up: -29.9%

Results for COc1ccc(-c2csc(Nc3ccc(C)cn3)n2)cc1 ?
FLuc counter: -4.6%; NPC1 promoter act: -4.7%; ELG1 genotox: 2.5%; Rab9 promoter act: -4.1%; ELG1 repair inh: 4.0%

How did Cc1ccc(CNC(=O)CCCCn2c(=O)c3ccccc3n(Cc3ccc(Cl)cc3)c2=O)cc1 do in these assays?
FLuc counter: -1.7%; SMN2 splice up: -3.1%

Results for CCOc1ccccc1/C=C/c1onc(C)c1S(=O)(=O)N1CCC(C(=O)NC(C)(C)C)CC1 ?
FLuc counter: 0.6%; NPC1 promoter act: 0.5%; ELG1 genotox: -9.1%; Rab9 promoter act: -0.9%; ELG1 repair inh: inconclusive

How did CCOc1ccc(NC(=O)CCc2c(C)nc3cc(-c4ccc(Cl)cc4)nn3c2C)cc1 do in these assays?
FLuc counter: 6.75µM*; SMN2 splice up: -16.9%

What do the screens show for `O=C(Nc1cccc(-c2cn3c(n2)SCC3)c1)c1ccc(Br)o1`?
FLuc counter: inconclusive; NPC1 promoter act: -0.1%; ELG1 genotox: -1.3%; Rab9 promoter act: -0.4%; ELG1 repair inh: inconclusive; SMN2 splice up: 11.2%

Results for O=C(Oc1ccc(-c2cnc3ccccc3n2)cc1)c1cc([N+](=O)[O-])ccc1Cl ?
FLuc counter: inconclusive; NPC1 promoter act: 3.98µM*; ELG1 genotox: inconclusive; Rab9 promoter act: 9.0%; ELG1 repair inh: inconclusive; SMN2 splice up: inconclusive

What do the screens show for `COc1ccc(C2=NN(CN3C(=O)C(=O)c4ccccc43)C(c3cccc([N+](=O)[O-])c3)C2)cc1` (centres undefined)?
FLuc counter: -3.2%; NPC1 promoter act: 4.8%; ELG1 genotox: 1.1%; Rab9 promoter act: 24.4%; ELG1 repair inh: 0.0%

What do the screens show for `COC(=O)c1c(C)[nH]c(C(=O)/C=C/c2ccccc2Cl)c1C`?
FLuc counter: inconclusive; NPC1 promoter act: 2µM*; ELG1 genotox: 17.5%; Rab9 promoter act: inconclusive; ELG1 repair inh: inconclusive

What do the screens show for `Cc1c(NC(=O)COC(=O)C2(c3ccc(F)cc3)CCCC2)c(=O)n(-c2ccccc2)n1C`?
FLuc counter: 4.3%; NPC1 promoter act: -2.3%; ELG1 genotox: -8.3%; Rab9 promoter act: -6.8%; ELG1 repair inh: -6.9%; SMN2 splice up: -40.7%

What do the screens show for `Cc1ccc(S(=O)(=O)NC(CC(C)C)C(=O)Nc2ccncc2)cc1` (centres undefined)?
FLuc counter: -1.8%; NPC1 promoter act: 0.0%; ELG1 genotox: 1.8%; Rab9 promoter act: -15.9%; ELG1 repair inh: 5.1%

How did CC(=O)Nc1ccc(Nc2nnc(-c3ccc(C)c(S(=O)(=O)NCC4CCCO4)c3)c3ccccc23)cc1 (centres undefined) do in these assays?
FLuc counter: inconclusive; NPC1 promoter act: 1.5%; ELG1 genotox: -9.9%; Rab9 promoter act: -6.3%; ELG1 repair inh: 20.6µM*

Results for COc1ccc(N=C2NC(=O)/C(=C/c3ccc(O)c(OC)c3)S2)cc1 ?
FLuc counter: inconclusive; NPC1 promoter act: -4.9%; ELG1 genotox: 12.2%; Rab9 promoter act: -2.0%; ELG1 repair inh: inconclusive; SMN2 splice up: -13.8%

How did CSc1cccc(NC(=O)CC(C)n2ccnc2)c1 (centres undefined) do in these assays?
FLuc counter: 1.8%; NPC1 promoter act: -3.2%; ELG1 genotox: -3.3%; Rab9 promoter act: 0.0%; ELG1 repair inh: 9.0%

How did O=C(CSc1ncc(S(=O)(=O)c2ccc(Cl)cc2)c(=O)[nH]1)Nc1ccc2c(c1)OCCO2 do in these assays?
FLuc counter: 12µM*; SMN2 splice up: -1.0%

How did COc1cc(CNC2CCCC2)cc(Cl)c1OCc1ccccc1F do in these assays?
FLuc counter: 7.6%; NPC1 promoter act: 8.3%; ELG1 genotox: 4.0%; Rab9 promoter act: -0.6%; ELG1 repair inh: 0.0%; SMN2 splice up: -16.0%

Results for Cc1cccc(-n2ncc3c(Nc4c(C)n(C)n(-c5ccccc5)c4=O)ncnc32)c1 ?
FLuc counter: -7.7%; NPC1 promoter act: 1.0%; ELG1 genotox: -1.9%; Rab9 promoter act: 6.7%; ELG1 repair inh: -4.1%; SMN2 splice up: 2.6%

How did COc1cc(CC(=O)Nc2ccc(N3CCOCC3)cc2)cc(OC)c1OC do in these assays?
FLuc counter: -4.8%; NPC1 promoter act: 4.6%; ELG1 genotox: -2.3%; Rab9 promoter act: -3.7%; ELG1 repair inh: -7.4%; SMN2 splice up: 0.9%

What do the screens show for `COc1ccc(N2CCN(C(=O)CCCOc3cc(=O)n(C)c4ccccc34)CC2)cc1`?
FLuc counter: 3.0%; NPC1 promoter act: -1.4%; ELG1 genotox: -0.4%; Rab9 promoter act: 1.7%; ELG1 repair inh: 29.3%; SMN2 splice up: -8.2%

Results for CCCCOc1ccc(S(N)(=O)=O)cc1 ?
FLuc counter: 0.8%; NPC1 promoter act: -0.2%; ELG1 genotox: 1.3%; Rab9 promoter act: -6.0%; ELG1 repair inh: 13.8%; SMN2 splice up: -8.8%

What do the screens show for `O=C1C2C3C=CC(C4CC34)C2C(=O)N1/N=C/c1c[nH]c2ccccc12` (centres undefined)?
FLuc counter: 1.9µM*; NPC1 promoter act: 3.98µM*; ELG1 genotox: 17.2%; Rab9 promoter act: 2µM*; ELG1 repair inh: inconclusive

How did Cc1nn(CC2CCCCC2)c(N)c1-c1ccccc1 do in these assays?
FLuc counter: 16.9µM*; NPC1 promoter act: 29.5%; ELG1 genotox: inconclusive; Rab9 promoter act: inconclusive; ELG1 repair inh: inconclusive; SMN2 splice up: -12.9%

Assay outcomes (PubChem BioAssay)
